Bioassay records (PubChem)
Compounds with a hit are over-represented: about 5.2% of the library has one in this group of screens.
Sfp PPTase inh = blocks B. subtilis Sfp PPTase activity; actives 3.5% (n = 310,000); Biochemical Sfp PPTase activity, qHTS; AID 1490; Q9F4F7; Potency, µM, inactives show largest response in the series, negative = inhibition, actives largely listed as inhibitors;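 also: the enzyme is Sfp with the accession as filed and its product quenches rhodamine fluorescence; 0% = enzyme reaction without inhibitor and -100% = no enzyme wells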
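Fluorescence-quenching assay with 15 nM Sfp, 5 uM rhodamine-CoA and 12.5 uM BHQ-2-labelled ybbR peptide in pH 7.6 Hepes/MgCl2 buffer. Enzyme was pre-incubated with compound for 15 min at room temperature. Rate was taken from the 30-min fluorescence change (525/598 nm).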
PLK1 PBD inh = PLK1 (human) polo-box domain binding inhibition. P53350. Plk1 PBD binding of FITC phosphopeptide, fluorescence polarization. Potency, µM, inactives show max response, negative = inhibition, usual class: inhibitors. actives 2.8% (n = 360,000). AID 720504; also: series mostly up to about 57 µM; nearly all actives have a fitted effect of over 65% in size
Target sequence (P53350 whole entry, looked up, the tested form may be a part): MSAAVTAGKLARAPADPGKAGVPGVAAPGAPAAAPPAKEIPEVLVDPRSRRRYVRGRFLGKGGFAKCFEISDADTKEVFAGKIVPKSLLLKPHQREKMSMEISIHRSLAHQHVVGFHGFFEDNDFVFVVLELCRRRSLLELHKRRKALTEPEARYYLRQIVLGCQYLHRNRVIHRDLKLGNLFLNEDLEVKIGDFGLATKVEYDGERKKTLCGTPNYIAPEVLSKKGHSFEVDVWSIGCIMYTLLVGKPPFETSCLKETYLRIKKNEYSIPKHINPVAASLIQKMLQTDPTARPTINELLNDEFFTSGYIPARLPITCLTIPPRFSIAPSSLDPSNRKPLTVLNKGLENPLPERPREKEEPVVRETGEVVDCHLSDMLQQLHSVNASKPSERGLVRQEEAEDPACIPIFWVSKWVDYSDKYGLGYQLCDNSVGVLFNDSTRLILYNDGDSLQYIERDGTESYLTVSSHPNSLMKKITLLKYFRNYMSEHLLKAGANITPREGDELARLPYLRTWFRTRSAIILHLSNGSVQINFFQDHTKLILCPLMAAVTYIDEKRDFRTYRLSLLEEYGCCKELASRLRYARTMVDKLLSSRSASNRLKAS
TrxR1 inh = inhibitors of rat thioredoxin reductase 1. recombinant rTrxR1, NADPH fluorescence consumption, selenite substrate. Potency, µM (series often up to 114 µM), for inactives: at the highest dose activity change, negative = inhibition, most hits filed as inhibitors. actives 1% (n = 390,000). AID 588453; also: nearly all actives have a fitted effect of over 65% in size
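Rat TrxR1 (90 nM in the dispensed reagent) was pre-reduced with 400 uM NADPH for 5 min at room temperature, then incubated with compound for 15 min. After 400 uM selenite was added, NADPH fluorescence (Ex 340/Em 450 nm) was followed for 8 min.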
IDH1 R132H inh = blocks human mutant IDH1 R132H enzyme; IDH1-R132H enzyme, NADPH consumption, diaphorase/resazurin fluorescence; O75874; actives 0.093% (n = 390,000); Potency, µM (highest dose often 76.6 µM), inactives show at the highest dose activity change, negative = inhibition, most hits filed as inhibitors; also: nearly all actives have a fitted effect of over 65% in size
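IDH1-R132H (0.5 ug/mL dispensed) in pH 7.5 Tris buffer was preincubated 30 min with compound, then given a substrate mix of 0.016 mM NADPH and 2 mM alpha-KG for 80 min at room temperature; remaining NADPH was read by diaphorase/resazurin fluorescence.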
TrxR1 substrate = rat thioredoxin reductase 1 substrate activity | actives 0.01% (n = 390,000) | O89049 | Potency, µM (series often up to 114 µM), for the others: at the highest dose activity change, negative = substrate turnover | AID 588456 | purified TrxR1 substrate turnover, NADPH consumption readout; also: nearly all actives have a fitted effect of over 50% in size
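Rat TrxR1, dispensed at 90 nM, was prereduced with 400 uM NADPH (final) for 5 min at ~22 deg C, then incubated with compound 15 min before 400 uM selenite. A first-read NADPH fluorescence drop versus no-compound background flagged substrates.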
VDR inhibitor = vitamin D3 receptor (human) inhibition | P11473 | VDR-SRC2-3 peptide fluorescence polarization, 2 h | Potency, µM, without a hit: max response, negative = inhibition, hits mostly inhibitors | actives 0.93% (n = 400,000) | AID 504847
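Fluorescence polarization assay of small-molecule disruption of VDR binding to coregulator peptide SRC2-3. Compounds and controls pin-transferred, then read after 2 h incubation at ambient room temperature.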
TbPYK confirm = Trypanosoma brucei pyruvate kinase inhibition, cherry-pick confirmation; Potency, µM (titrated, usually from 76.9 µM), inactives show at the top dose activity change, negative = inhibition, usual class: inhibitors; shares compounds with PLK1 PBD inh; recombinant TbPYK, Kinase-Glo ATP luminescence; actives 67% (n = 890); also: nearly all actives have a fitted effect of over 70% in size
TbPYK ADP-Glo = inhibits T. brucei pyruvate kinase in orthogonal ADP-Glo assay. shares compounds with PLK1 PBD inh. recombinant TbPYK, ADP-Glo luminescence, 60 min. Potency, µM (doses to about 76.9 µM), for inactives: top-dose activity change, negative = inhibition, most hits filed as inhibitors. actives 62% (n = 890); also: nearly all actives have a fitted effect of over 75% in size
The depositor's hits bear a star; ? = inconclusive; . = no result given; [ ] = another dose, or the depositor's remark. Calls follow the shape of the dose curve; as a rule, active = well fitted curve in the direction sought with a large enough effect; inconclusive = small, poorly fitted or top-dose-only effect, or another doubt; inactive = no such curve, though single readings can be large; an effect the other way counts as inactive or inconclusive. Unless noted, % is scaled to controls: 0 for no effect and ±100 for the full control effect; potency is read from the fitted curve at half-maximal effect.

SMILES | Sfp PPTase inh | PLK1 PBD inh | TrxR1 inh | IDH1 R132H inh | TrxR1 substrate | VDR inhibitor | TbPYK confirm | TbPYK ADP-Glo
Cc1cc(C)cc(N2C(=O)C=CC2=O)c1 | . | 3µM* | 1.1µM* | 6% | -2% | 40µM* | 10µM* | 14µM*
Cc1nnc(N=c2ssnc2Cl)o1 | . | 1.7µM* | ? | 1%[38.3 µM] | -13% | ? | 4.5µM* | 5µM*
Cc1ccc(N2CC(C(=O)OCC(=O)c3c(N)n(CC(C)C)c(=O)n(C)c3=O)CC2=O)cc1 (stereo not drawn) | . | -12% | 14% | 1% | 0% | -3% | . | .
CCC(=O)C1=C(c2ccc(C)cc2)N(C(=O)CC)n2c(nnc2C2CCCCC2)S1 | . | . | 21%[57.1 µM] | 1% | 9%[57.1 µM] | 6% | . | .
COc1ccc(-c2ccc(C(=S)N3CCN(C(C)=O)CC3)o2)cc1 | 13µM* | 24µM* | -5% | -1% | 4% | 79µM* | 22µM* | 32µM*
O=C(CNC(=O)c1ccccc1)OC(C(=O)c1ccccc1)c1ccccc1 (stereo not drawn) | -1% | -12% | 13% | -9% | -6% | -8% | . | .
CN(c1ccccc1)c1nc(-n2ccnc2)nc(-n2ccnc2)n1 | 9% | -3% | -3% | 4% | -3% | 2% | . | .
Cn1c(N=Nc2ccc(N3CCOCC3)cc2)[n+](C)c2ccccc21 | ? | -7% | ? | 31% | -11% | ? | 16µM* | 13%
Cc1cc2c(cc1S(=O)(=O)NCCc1ccc(Cl)cc1)OCC(=O)N2 | 2% | -3% | 13%[57.1 µM] | 10% | -7%[57.1 µM] | -3% | . | .
COc1cc(/C=C2/NC(=O)N(Cc3ccccc3F)C2=O)ccc1Oc1ccc([N+](=O)[O-])cn1 | 11% | 1% | -15% | 5% | -9% | 16% | . | .
CN(CC(=O)Nc1cccc(S(=O)(=O)N2CCCC2)c1)CC(=O)Nc1ccc(Cl)c(C(F)(F)F)c1 | . | -7% | 29% | -4% | -9%[57.1 µM] | -6% | . | .
CC(=O)C1=C(C)NC(SCC(=O)c2ccc(F)cc2)=C(C#N)C1CC(C)C (stereo not drawn) | 14µM* | ? | -38% | 2% | 5%[57.1 µM] | -22% | 1.1µM* | 1.8µM*
Cc1ccc(C2=NC(=O)/C(=C/c3cc(O)c(O)c(Br)c3)S2)cc1 | 45µM* | ? | -1%[57.1 µM] | -5% | 0%[57.1 µM] | ? | 32µM* | ?
COc1cccc(CNc2ccc(S(N)(=O)=O)cc2)c1OC | 12% | 3% | 6% | 4% | -5% | 7% | . | .
Fc1ccccc1/C=N/Nc1ccc(Cl)nn1 | 4% | 1% | 7% | 14% | 2% | 10% | . | .
CC(=O)Oc1cc(OC(C)=O)c2c(c1)OC(c1ccc(OC(C)=O)c(OC(C)=O)c1)C(OC(C)=O)C2 (stereo not drawn) | -6% | . | . | . | . | 7% | . | .
CCOC(=O)C1=C(C)c2ccccc2N(C(=O)OC)C1(C)C(=O)OCC (stereo not drawn) | 3.5µM* | ? | 35µM* | -5% | -2% | ? | 32µM* | 40µM*
CCCCn1nnnc1C1(C)CCC(=O)N1CCCn1ccnc1 (stereo not drawn) | . | 6µM* | . | . | . | . | 14µM* | 35µM*
COc1ccc(OC)c(C2CC(=O)N3CN(c4ccccc4F)CSC3=C2C#N)c1 (stereo not drawn) | ? | ? | ? | 17% | 0%[57.1 µM] | 35µM* | 5µM* | 10µM*
Cc1ccc(NC(=O)NC(=O)CN2CCN(c3ccc(O)cc3)CC2)c(C)c1 | 50µM* | -8% | 8% | -5% | 1% | -8% | 11µM* | 5.6µM*
Cc1cc2ccccc2c[n+]1C | . | . | -15% | . | 7% | . | . | .
O=C(COc1ccc(Br)cc1)Nc1cccc2cccnc12 | . | . | 13%[57.1 µM] | -6% | 3%[57.1 µM] | 12% | . | .
Cc1ccc(CNC(=O)c2nc(S(=O)(=O)Cc3ccc(C)cc3)ncc2Cl)cc1 | . | . | ? | 0% | 3% | -8% | . | .
CCOc1c(Br)cc(/C=C2\N=C(C)OC2=O)cc1Br | 8% | -24% | -14% | -7% | 9% | -3% | . | .
CCCCc1c(-c2cccc(Cl)c2)ncn1CCc1ccccc1OC | . | 4% | . | . | . | . | . | .
SMILES | Sfp PPTase inh | PLK1 PBD inh | TrxR1 inh | IDH1 R132H inh | TrxR1 substrate | VDR inhibitor | TbPYK confirm | TbPYK ADP-Glo
O=C1C(=Cc2cccc(O)c2O)SC(=S)N1CCCN1CCOCC1 | . | 5.3µM* | . | -11% | . | . | 4.5µM* | 2.2µM*
COc1ccc(C2c3[nH]c4ccccc4c3CCN2C(=O)c2ccc(=O)n(C)n2)c(F)c1 (stereo not drawn) | ? | 2% | 4% | 8% | 5% | -7% | . | .
Cc1ccc2nc(N(Cc3cccnc3)C(=O)CCOc3ccccc3)sc2c1 | . | . | ? | -4% | -4%[57.1 µM] | 15% | . | .
O=C1CC(Sc2cccs2)C(=O)N1c1ccccc1 (stereo not drawn) | -29% | -27% | ? | 12% | 10%[57.1 µM] | -22% | . | .
CC(=O)Nc1ccc(C(=O)CSc2nnnn2C)cc1 | -3% | -5% | 0% | 7% | 3% | 13% | . | .
Cc1nn(-c2ccccc2)c2c1cc1c(=O)[nH]c(=O)nc-1n2-c1cccc(Cl)c1 | . | . | 27% | -3% | 717% | -11% | . | .
COc1ccc(C(=O)Nc2ccc(-c3cc4ccccc4oc3=O)c(C)c2)cc1Br | . | . | 180% | 1% | 199% | -6% | . | .
Cc1c([N+](=O)[O-])cc(N2C(=O)C=CC2=O)cc1[N+](=O)[O-] | . | 2.7µM* | 3.2µM* | 4% | 3%[57.1 µM] | -7% | 4µM* | 7.9µM*
CCOc1ccc(S(=O)(=O)NN=C(C)c2cccnc2)cc1 | . | -11% | 0% | 0% | -4% | 7% | . | .
Cc1cccc(OCC(=O)NC(=S)NNC(=O)c2ccncc2)c1 | 18µM* | 5.3µM* | -13%[57.1 µM] | 3% | 8% | 71µM* | 3.5µM* | 5.6µM*
COc1ccc(-c2nnc(SCCC(=O)O)n2-c2ccccc2)cc1 | 23% | -2% | 6% | -1% | 10% | 2% | 7.9µM* | 5µM*
Cc1ccccc1N=C1Nc2ccccc2N[C@]12C[C@H]1CCCC(=O)N3CC[C@@H](C2)[C@@H]13 | . | . | -5% | . | -6% | . | . | .
O=C1C=C(NCCc2cc(Br)c(O)c(Br)c2)C(=O)c2ncccc21 | . | 2.7µM* | -40%[57.1 µM] | 15% | -3%[11.4 µM] | 32µM* | 11µM* | 16µM*
Cc1ccc(CNc2ccc(N3CCOCC3)cc2)cc1 | -21% | -9% | -20% | 18% | 1% | -19% | . | .
Cc1cc(O)c(-c2cc(O)c(C)cc2O)cc1O | 2.5µM* | 4.7µM* | -19% | -1% | 118% | 25µM* | 32µM* | 11µM*
